# Results taken from article PMC5540273 (PLoS ONE, 2017).
# Test system: PLK2
# Conditions: concentration: 1 μM,replicates: in singlicate; n = 1
# 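Note: KINOMEscan kinase panel screen.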
row,Structure (SMILES),%Inh [%]
1,CNC(=O)c1ccccc1Sc1ccc2c(/C=C/c3ccccn3)n[nH]c2c1,40
2,O=C(NCCNc1ccnc(NCc2ccc(F)cc2)n1)c1cc2ccccc2s1 [GSK1379944],0
3,CN(C)CCOc1ccc(-c2cc(-c3c[nH]nc3-c3ccccn3)ccn2)cc1 [GW835314],21
4,Cc1cc(C(=O)Nc2ccc(Oc3ccc4nc(NC(=O)C5CC5)cn4n3)cc2)nn1-c1ccccc1,0
5,Cc1ccc(-n2nc(C(C)(C)C)cc2NC(=O)Nc2ccc(OCCN3CCOCC3)c3ccccc23)cc1 [GW839464],0
6,CCN(CC)CCCCNc1ncc2cc(-c3c(Cl)cccc3Cl)c(NC(=O)NC(C)(C)C)nc2n1,5
7,CCN(CC)CCOc1ccc(Nc2ncc3cc(-c4c(Cl)cccc4Cl)c(=O)n(C)c3n2)cc1 [SB-601273],27
8,Cc1cc2cn[nH]c2cc1-c1cccc2c(N)c(C(N)=O)nnc12,5
9,CC(C)Nc1cc(-c2ccc3c(N)n[nH]c3c2)nc(N)n1 [GSK2221681],0
10,C[C@@H](Oc1cc(-c2cnn(C3CCNCC3)c2)cnc1N)c1c(Cl)ccc(F)c1Cl,17
11,Cl.Cl.Nc1nc(-c2ccc3c(N)n[nH]c3c2)cc(N2CCCC(NC(=O)c3ccccc3)C2)n1 (stereo not drawn) [GSK2286775],0
12,CC(C)N1C(=O)Cc2cc(Nc3ncc(C(F)(F)F)c(NCc4cccc(S(C)(=O)=O)c4)n3)ccc21,61
13,Cl.Cl.NC[C@H](Cc1ccc(C(F)(F)F)cc1)NC(=O)c1cc(Br)c(-c2ccnc3[nH]ccc23)s1 [GSK1487252],0
14,C[C@@H]1CCN(C(=O)CC#N)C[C@@H]1N(C)c1ncnc2[nH]ccc12,0
15,CN(C)CC(O)COc1ccc(Nc2nccc(-c3cnn4nc(N5CCOCC5)ccc34)n2)cc1 (stereo not drawn) [GW767488],28
16,Cc1occc1-c1nc(N)c(OC[C@@H](N)Cc2c[nH]c3ccccc23)cc1-c1cc2c(C)n[nH]c2cn1 [GSK1660450],65
17,Cc1ccc2c(-c3ccncc3)c(-c3ccc(F)cc3)nn2c1.Cl [GW461484],0
18,C[C@H]1Oc2cc(cnc2N)-c2c(nn(C)c2C#N)CN(C)C(=O)c2ccc(F)cc21,0
19,NC(=O)c1cc(-c2ccccc2)cc2c(C3CCNCC3)c[nH]c12 [GSK301362],34
20,C=CC(=O)Nc1cc2c(Nc3ccc(F)c(Cl)c3)ncnc2cc1OCCCN1CCOCC1 [GW781483],0
21,CCn1c(-c2nonc2N)nc2c(C#CC(C)(C)O)nc(OCCN)cc21.Cl.Cl [GSK902056],0
22,Cc1n[nH]c2ccc(-c3cc(OC[C@@H](N)Cc4ccccc4)cnc3-c3ccoc3)cc12.O=C(O)C(F)(F)F.O=C(O)C(F)(F)F [GSK507358],0
23,Cl.Cl.NC[C@H](CC1CCCCC1)NC(=O)c1cc(Br)c(-c2ccnc3[nH]ccc23)s1 [GSK1581427],0
24,COc1ccc(C[C@@H](CN)NC(=O)c2cc(Br)c(-c3ccnc4[nH]ccc34)s2)cc1.Cl.Cl [GSK1389063],27
25,Cl.Oc1cc(-c2nc(-c3ccccc3)[nH]c2-c2ccncc2)ccc1Cl [SB-386023],33
26,Nc1nc(Nc2ccccc2)cc(-c2ccc3c(N)n[nH]c3c2)n1 [GSK2225749],0
27,O=C(NCCCN1CCOC1=O)c1cnc(NCc2cc(Cl)ccc2Cl)nc1NC1CCCC1,0
